# Test results from PubChem BioAssay (Tox21).
# Activity calls are given as the source filed them. Calls follow the shape of the full dose curve.
# Molecular target: Thyrotropin-releasing hormone receptor (Homo sapiens) (UniProt P34981)
# Experiment: qHTS assay to identify small molecule agonists of the thyrotropin-releasing hormone receptor (TRHR) signaling pathway (AID 1346891);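 also: HEK293 cells expressing TRHR with calcium dye readout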
# Conditions: TRHR-HEK293 calcium fluorescence, agonist mode; series mostly up to 57.6 µM
# Source text: National Center for Advancing Translational Sciences [NCATS] NIH Chemical Genomics Center [NCGC] U.S. Environmental Protection Agency [EPA] National Institutes of Environmental Health Sciences [NIEHS] National Toxicology Program [NTP] Assay overview: Thyrotropin-releasing hormone (TRH) receptor (TRHR) is a G-protein-coupled receptor which binds the tripeptide thyrotropin releasing hormone. TRHR is found in the brain and, when bound by TRH, acts (through phospholipase C) to increase intracellular inositol trisphosphate. It plays a crucial role in the anterior pituitary where it controls the synthesis and secretion of thyroid stimulating hormone and prolactin. The TRHR-Hek293 assay is a cell-based assay, and it has the potential to screen G protein-coupled receptors. A compound/drug can either activate (agonist) or suppress (antagonist) GPCRs that can be monitored by levels of intracellular calcium. Using this assay, the Tox21 10K compound library was screened to identify potential TRHR agonists.
# Assay Protocol Summary: The TRHR-Hek293 cells were dispensed at 1500cells/4uL/well in 1536-well black-clear bottom plates using a Multidrop dispenser. After the assay plates were incubated at a 37 C/5% CO2 incubator for 18 hours, 4 uL of Dye-Loading Solution was added to each well. The plates were incubated at 37 C for 2 hours. For agonist mode, 23 nL of compounds dissolved in DMSO, positive controls or DMSO only was transferred to the assay plate by a pin tool. The fluorescence intensity in the plates was measured using FDSS 7000EX kinetic plate reader for 3 min at 1 sec intervals. Each test compound was measured at 15 concentrations and in triplicates.
# % is scaled to controls: 0 for no effect and ±100 for the full control effect.
# Thyrotropin-releasing hormone receptor (Homo sapiens), sequence (P34981 whole entry, looked up): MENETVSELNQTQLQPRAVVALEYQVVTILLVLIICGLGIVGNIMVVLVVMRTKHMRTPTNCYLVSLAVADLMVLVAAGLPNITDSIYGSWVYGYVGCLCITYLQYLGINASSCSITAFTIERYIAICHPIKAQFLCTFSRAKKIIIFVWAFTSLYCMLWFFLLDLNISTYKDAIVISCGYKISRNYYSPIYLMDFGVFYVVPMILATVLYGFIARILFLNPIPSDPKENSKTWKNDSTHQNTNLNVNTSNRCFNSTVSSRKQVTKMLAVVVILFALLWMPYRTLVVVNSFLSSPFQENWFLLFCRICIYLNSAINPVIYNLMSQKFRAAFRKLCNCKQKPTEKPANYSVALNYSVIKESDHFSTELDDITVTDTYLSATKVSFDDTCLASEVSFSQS
SMILES,outcome,activation
O=C(O)c1cccc(Oc2ccccc2)c1,inactive,–
CC(=O)NNC(C)=O,inactive,–
ClC1=C(Cl)C1(Cl)Cl,inactive,–
CC(=O)OCC(C)C,inactive,–
CC(C)COC(=O)c1ccc(O)cc1,inactive,–
CCC1CCC(CCC(=O)O)C1 (stereo not given),inactive,–
COc1ccc(/C=C/C(=O)c2ccc(OC)cc2OC)cc1,inactive,–
Nc1nc(-c2ccc([N+](=O)[O-])cc2)cs1,inactive,–
Cc1ccc2nc(N)[nH]c(=O)c2c1Sc1ccncc1,inactive,–
Cc1c(C2(c3cc(Br)c(O)c(Br)c3C)OS(=O)(=O)c3ccccc32)cc(Br)c(O)c1Br,inactive,–
CC(C(=O)O)c1ccc(C(=O)c2cccs2)cc1 (stereo not given),inactive,–
Nc1ccc(S(=O)(=O)NCc2ccccc2)cc1,inactive,–
O=C(O)CCCc1c[nH]c2ccccc12,inactive,–
CNCc1ccc(NC(=O)c2c[nH]c3c2C(=O)CCC3)cc1,inactive,–
O=C1OC[C@H](Cc2cccc(O)c2)[C@H]1Cc1cccc(O)c1,inactive,–
COc1ccc(C2C(=O)c3ccccc3C2=O)cc1,inactive,–
CCCCCCCCCCCCCCCC(=O)OCC,inactive,–
CCCCCCCCCCCCCCN(C)C,–,1.06% [at 11.8 µM] (inactive)
FC(F)(F)C(F)(F)C(F)(F)C(F)(F)CCI,inactive,–
CCCCCCCC(=O)OCCCCCC,inactive,–

SMILES,outcome,activation
CC[C@H]1OC(=O)[C@H](C)[C@@H](O[C@H]2C[C@@](C)(OC)[C@@H](O)[C@H](C)O2)[C@H](C)[C@@H](O[C@@H]2O[C@H](C)C[C@H](N(C)C)[C@H]2O)[C@](C)(O)C[C@@H](C)CN(C)[C@H](C)[C@@H](O)[C@]1(C)O,inactive,–
CCC(C)(C)C(=O)O,inactive,–
O=C(O)c1ccc(O)cc1O,inactive,–
CCN(CC)c1cccc(O)c1,inactive,–
CC(CCc1ccc(O)cc1)NCCc1ccc(O)c(O)c1 (stereo not given),inactive,–
CCCCCCCC(=O)Oc1c(Br)cc(C#N)cc1Br,inactive,–
NC(=O)CCCCC(N)=O,inactive,–
CCN(CC)CCOc1ccccc1C(=O)CCc1ccccc1,inactive,–
CCCCC(CC)COS(=O)(=O)O (stereo not given),inactive,–
CC(=O)c1ccc[nH]1,inactive,–
CS(=O)(=O)c1ccc([C@@H](C[C@H]2CCC(=O)C2)C(=O)Nc2cnccn2)cc1Cl,inactive,–
Cc1ccccc1S(N)(=O)=O,inactive,–
CCOCCC(=O)OCC,inactive,–
CCSC(=O)N(CC)CC,inactive,–
CCCCCCC(O)CCOC(C)=O (stereo not given),inactive,–
O=C(Nc1ccc(C(=O)O)c(O)c1)c1ccccc1,inactive,–
c1ccc(CCCc2ccncc2)cc1,inactive,–
O=NN(CCCl)C(=O)NCCCl,inactive,–
Cc1ccc(Nc2c(F)cccc2Cl)c(CC(=O)O)c1,inactive,–
CCN(CC)CCOC(=O)C(c1ccccc1)c1ccccc1,inactive,–
